3T3 cytotox: cytotoxic compounds in NIH 3T3 cells; NIH 3T3 viability, CellTiter-Glo ATP luminescence, 48-72 h; Potency, µM (series often up to 96.7 µM), actives largely listed as inhibitors; 4.3% of 94,000 active; AID 1345082; also: nearly all actives have a fitted effect of over 55% in size
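ATP-dependent luminescence (CellTiter-Glo) served as the viability signal for NIH 3T3 cells treated with compound for 48 or 72 hr at 37 °C.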
FLuc inh: blocks purified firefly luciferase enzyme activity; P08659; purified P. pyralis luciferase, luminescence, biochemical; Potency, µM (doses to about 115 µM), hits mostly inhibitors; 2.5% of 76,000 active; AID 1347043; also: nearly all actives have a fitted effect of over 65% in size
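Cell-free enzyme assay, 10nM P. pyralis luciferase, luciferin and ATP each at 10uM. Inhibition profiled over a 6-point titration, read as luminescence.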
HEK293 tox: kills HEK 293 cells. HEK 293 viability, ATP luminescence (CellTiter-Glo), 48-72 h. Potency, µM (top dose mostly 115 µM), usual class: inhibitors. 6.6% of 94,000 active. AID 1345083; also: nearly all actives have a fitted effect of over 60% in size
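Viability of HEK 293 cells, plated at 250 cells/well, was judged by cellular ATP after compound treatment for 48 or 72 hr. Luminescence was imaged 10 min after CellTiter-Glo addition at room temperature.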
hNpr1 antagonist: antagonists of human natriuretic peptide receptor Npr1; HEK293 hNpr1 GloSensor cGMP, ANP-stimulated luminescence; Potency, µM (titrated, usually from 46.3 µM), most hits filed as inhibitors; 1.6% of 76,000 active; calls by dose curve; also: nearly all actives have a fitted effect of over 60% in size
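Compound pre-incubated 30 min at room temperature on GloSensor-loaded HEK293 cells stably carrying hNpr1 and the pGS-40F cGMP biosensor. Stimulation uses hNppA at 0.1 nM final; luminescence is taken at baseline and 20 min post-agonist.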
A number is an active result; – = inactive; ? = inconclusive; · = no result shown; ! = not active in a repeat. Sampled rows, rich in hits. Any-hit rate of the full collection: about 11%. Unless noted, calls follow the shape of the dose curve; as a rule, active = well fitted curve in the direction sought with a large enough effect; inconclusive = small, poorly fitted or top-dose-only effect, or another doubt; inactive = no such curve, though single readings can be large; an effect the other way counts as inactive or inconclusive.

SMILES	3T3 cytotox	FLuc inh	HEK293 tox	hNpr1 antagonist
Cc1ccsc1CN1CCC(C2CCN(S(C)(=O)=O)CC2)C1 (stereo not given)	–	–	–	–
Cc1ccc(CN2CCn3c(nn(-c4ccc([N+](=O)[O-])cc4)c3=O)C2)cc1	?	–	45µM	?
Cc1ccc(NC(=O)Nc2ccc(C)n(CC(=O)NC3CCCCC3)c2=O)cc1	?	0.4µM	?	?
Cc1ccc(-c2cnc([C@@H]3COCCN3Cc3ccncc3)[nH]2)cc1	–	–	–	–
COc1ccc(-c2noc(-c3nnn4c3COC(c3ccc(C)cc3C)C4)n2)c(OC)c1 (stereo not given)	–	–	–	–
O=C(c1ccc(C2CCCNC2)cc1)N1CCC(Oc2cccc(F)c2)CC1 (stereo not given)	40µM	–	28µM	–
CNC(=O)c1cc(C2CC2)nc2onc(C3CCN(C(=O)c4cccc(OC)c4)C3)c12 (stereo not given)	–	·	–	·
Cc1nc(NCCc2nc3ccccc3n2C)cc(C2CC(O)C2)n1 (stereo not given)	–	–	–	–
CC(=O)Nc1ccc(CN(C)Cc2ccc(-c3ccccc3)cc2)cc1	?	–	79.4µM	–
COc1ccccc1-c1cccc(CN2CCCC(C(=O)NCc3cccc(F)c3)C2)c1 (stereo not given)	?	·	12.6µM	·
CN1CC(=O)N(c2ccccc2F)Cc2c(NCCc3ccc(Cl)cc3)ncnc21	40µM	–	45µM	–
N#Cc1ccc(CN2C[C@@H]3C[C@H]2C(=O)N(Cc2ccccc2)c2ccccc2O3)cc1	?	–	50.1µM	?
O=C(NCc1cccc(C(F)(F)F)c1)c1nc2sccn2c1-c1cccc(C(F)(F)F)c1	?	·	35.5µM	·
COc1ccc2[nH]c(C[C@@H]3C[C@@H](C(C)C)[C@H](CNC(=O)C4CCC4)C=C3C)nc2n1	63.1µM	–	44.7µM	?
CN1CCC(Oc2ncccc2NC(=O)c2ccncc2)C1 (stereo not given)	–	–	–	–
COc1ccccc1-c1cc2c(nc1-c1ccccc1)nc(C(=O)NCCN(C)C)n2C	35.5µM	–	?	?
CNC(=O)CCn1ncc2cc(OCc3ccccc3-c3ccc(F)cc3)ccc21	?	?	71µM	–
Cc1noc(C)c1-c1ccc2c(n1)CN(Cc1ccc(C(F)(F)F)cc1)C(=O)CO2	?	–	?	–
CCc1nc2c(c(-c3ccc(OC)cc3)n1)CN([S+](=O)([O-])c1cccc(OC)c1)CC2	28.2µM	·	–	·
COc1ccc(/C=C/c2ccc3c(c2)C(=O)N2CC[C@H](N)[C@H]2C(=O)N3)cc1	?	20µM	100µM	–
Cc1ccc(C(=O)NC2CCN(c3ccc(F)cc3)C2=O)s1 (stereo not given)	–	–	–	–
Cc1ncc2n1C(=O)N(C1CCN(Cc3ccc(C(F)(F)F)cc3)CC1)C2	?	–	35µM!	?
CCN1C(=O)Cc2ccccc2C1C(=O)NCc1ccccc1C (stereo not given)	–	–	–	–
Fc1ccc(-c2cnc([C@@H]3COCCN3Cc3cnc4ccccc4c3)[nH]2)c(F)c1	?	–	89.1µM	–
CC(C)(Oc1nn(CC2CC2)c2ccc(CN3CCCC3)cc12)C(=O)NCC(F)(F)F	?	–	?	–
SMILES	3T3 cytotox	FLuc inh	HEK293 tox	hNpr1 antagonist
CN1CC(=O)N(c2ccc([N+](=O)[O-])cc2)Cc2c1ncnc2N1CCC(N2CCOCC2)CC1	?	–	–	–
COc1ccc(C(=O)N2CCC3(CC2)N=C(c2ccccc2)NO3)cc1OC	–	–	–	–
Cc1ccc(C(=O)N2CCCC(n3cc(-c4nc(-c5ccccc5)no4)nn3)C2)cc1 (stereo not given)	?	?	?	–
O=C(Nc1ccc(Cl)cc1)N1CCCC(C(=O)N2CCC(N3CCCC3=O)CC2)C1 (stereo not given)	–	·	–	·
O=C(Nc1ccccc1)N1CCCN(c2ccc3nnc(-c4ccccc4)n3n2)CC1	?	·	–	·
COc1ccc(CN2C(=O)[C@H](OC)[C@@H]2C2=CCN(C(=O)c3ccco3)CC2)cc1	–	·	?	·
CN(C)c1cccc(C(=O)NCC2CCN(c3cc(-c4ccc(F)cc4)[nH]n3)CC2)c1	?	?	?	–
CC(=O)N1CCN(C(=O)c2ccc3nc(-c4ccccn4)oc3c2)CC1	–	·	–	·
